Inconclusive results are not listed. Values without a mark were called inactive. The source made the active and inactive calls. Unless noted, calls follow the shape of the dose curve; as a rule, active = well fitted curve in the direction sought with a large enough effect; inconclusive = small, poorly fitted or top-dose-only effect, or another doubt; inactive = no such curve, though single readings can be large; an effect the other way counts as inactive or inconclusive.
Target: ATP-dependent 6-phosphofructokinase (Trypanosoma brucei brucei) (UniProt O15648)
Test: qHTS Assay to Find Inhibitors of T. brucei phosphofructokinase: hit validation (AID 492961);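 also: luminescence reports ADP formed as PFK phosphorylates fructose-6-phosphate with ATP; % is scaled to controls: 0 for no effect and ±100 for the full control effect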
Settings: T. brucei PFK, ADP-Glo luminescence; series mostly up to 51.4 µM; activity change, negative = inhibition: at the top concentration
Method in brief: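 PFK 1.25 nM, F6P 0.5 mM, ATP 0.1 mM, MgCl2 5 mM, 0.1 M TEA pH 8.0, Tween20 0.01%, BSA 0.1%; 45 min RT. ADP-Glo two-step detection, luminescence. qHTS titration; curve fitting with curve-class categorization.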

Sequence of ATP-dependent 6-phosphofructokinase (Trypanosoma brucei brucei) (O15648 whole entry, looked up): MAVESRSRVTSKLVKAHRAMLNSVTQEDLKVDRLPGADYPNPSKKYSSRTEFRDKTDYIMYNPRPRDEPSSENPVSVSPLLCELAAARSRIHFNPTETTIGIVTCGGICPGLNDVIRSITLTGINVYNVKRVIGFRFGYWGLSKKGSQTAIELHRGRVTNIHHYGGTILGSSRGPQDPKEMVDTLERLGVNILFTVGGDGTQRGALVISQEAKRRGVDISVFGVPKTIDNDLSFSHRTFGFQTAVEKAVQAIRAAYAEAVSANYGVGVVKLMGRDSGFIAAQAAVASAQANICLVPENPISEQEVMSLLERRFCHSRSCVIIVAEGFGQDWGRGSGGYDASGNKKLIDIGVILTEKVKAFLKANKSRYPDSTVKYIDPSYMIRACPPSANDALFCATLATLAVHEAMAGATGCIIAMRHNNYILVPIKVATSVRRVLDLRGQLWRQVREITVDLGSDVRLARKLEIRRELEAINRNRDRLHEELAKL

SMILES | activity change, negative = inhibition
CC(=O)N1CCN(c2ccc(OC[C@@H]3CO[C@@](Cn4ccnc4)(c4ccc(Cl)cc4Cl)O3)cc2)CC1 | -3.87%
OC[C@H](S)CS | -3.37%
N[C@H](COP(=O)(O)O)C(=O)O | -5.96%
C[N+]1(C)[C@@H]2CC(OC(=O)[C@@H](CO)c3ccccc3)C[C@@H]1[C@H]1O[C@H]12 (stereo not given in full) | 0%
C(=C/c1ccccc1)/CN1CCN(C(c2ccccc2)c2ccccc2)CC1 | -0.106% [at 24.3 µM]
COc1cc2nc(N(C)CCCNC(=O)[C@@H]3CCCO3)nc(N)c2cc1OC | -3.32% [at 24.3 µM]

Target: Ubiquitin carboxyl-terminal hydrolase 1 (Homo sapiens) (UniProt O94782)
Test: Inhibitors of USP1/UAF1: Pilot qHTS (AID 504865);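 also: rhodamine fluorescence freed from ubiquitin-rhodamine substrate followed over time; top concentration of the series differs between compounds; % is scaled to controls: 0 for no effect and ±100 for the full control effect; nearly all actives have a fitted effect of over 35% in size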
Settings: purified USP1/UAF1, Ub-rhodamine cleavage fluorescence; series mostly up to 114 µM; activity change, negative = inhibition: at the top concentration
Method in brief: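 Enzyme-free wells gave the negative control, while test wells held 1nM USP1/UAF1 preincubated with compound for 15 min at room temperature. Ub-Rho at 150nM final started the reaction, and fluorescence at 480/540 nm was recorded kinetically.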

Sequence of Ubiquitin carboxyl-terminal hydrolase 1 (Homo sapiens) (O94782 whole entry, looked up): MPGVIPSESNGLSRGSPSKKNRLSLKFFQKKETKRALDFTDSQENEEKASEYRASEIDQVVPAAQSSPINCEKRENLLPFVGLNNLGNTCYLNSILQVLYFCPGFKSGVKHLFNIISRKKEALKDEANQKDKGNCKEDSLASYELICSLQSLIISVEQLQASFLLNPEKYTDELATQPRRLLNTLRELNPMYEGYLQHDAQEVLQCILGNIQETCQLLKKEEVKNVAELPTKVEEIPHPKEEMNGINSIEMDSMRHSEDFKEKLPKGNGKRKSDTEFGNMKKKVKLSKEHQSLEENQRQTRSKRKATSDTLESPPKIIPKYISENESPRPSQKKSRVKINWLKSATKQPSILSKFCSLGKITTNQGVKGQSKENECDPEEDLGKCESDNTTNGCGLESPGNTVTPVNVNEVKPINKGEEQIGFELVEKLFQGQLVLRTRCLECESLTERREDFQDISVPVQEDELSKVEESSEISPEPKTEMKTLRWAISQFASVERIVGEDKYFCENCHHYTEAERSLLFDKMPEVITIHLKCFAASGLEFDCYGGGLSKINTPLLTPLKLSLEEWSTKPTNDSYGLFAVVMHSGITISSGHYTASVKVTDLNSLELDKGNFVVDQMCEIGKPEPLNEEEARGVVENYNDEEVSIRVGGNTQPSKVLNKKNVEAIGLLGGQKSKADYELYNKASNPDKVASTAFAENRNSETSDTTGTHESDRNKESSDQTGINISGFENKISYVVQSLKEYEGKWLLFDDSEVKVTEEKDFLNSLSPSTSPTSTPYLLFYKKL

SMILES | activity change, negative = inhibition
OC[C@H](S)CS | -9.39%
Cc1nnc(SCC2=C(C(=O)O)N3C(=O)[C@@H](NC(=O)Cn4cnnn4)[C@@H]3SC2)s1 | 7.22% [at 54.9 µM]
CN(C)c1ccc(-c2nc(N3CCNCC3)c3ccccc3n2)cc1 | -14.5%
N[C@H](COP(=O)(O)O)C(=O)O | -5.89%
C[N+]1(C)[C@@H]2CC(OC(=O)[C@@H](CO)c3ccccc3)C[C@@H]1[C@H]1O[C@H]12 (stereo not given in full) | 4.07%
C(=C/c1ccccc1)/CN1CCN(C(c2ccccc2)c2ccccc2)CC1 | -6.4% [at 54.9 µM]
COc1cc2nc(N(C)CCCNC(=O)[C@@H]3CCCO3)nc(N)c2cc1OC | -3.55% [at 54.9 µM]

Target: Luciferin 4-monooxygenase (Photinus pyralis) (UniProt P08659)
Test: Biochemical firefly luciferase enzyme assay for NPC (AID 624030);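 also: purified P. pyralis luciferase at 10 nM with luciferin and ATP substrate; 0% = DMSO and -100% = full luciferase inhibition by PTC124 control; nearly all actives have a fitted effect of over 70% in size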
Settings: purified P. pyralis luciferase, luminescence, 5 min; series mostly up to 58.6 µM; activity change, negative = inhibition: at the top concentration
Method in brief: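 Counter-screen for direct inhibition of the luciferase enzyme by approved-drug library compounds, run at 10 nM enzyme in 50 mM Tris acetate (final). Luminescence was read within 5 min of enzyme-buffer addition and normalized to PTC124 versus DMSO (0%).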

Sequence of Luciferin 4-monooxygenase (Photinus pyralis) (P08659 whole entry, looked up): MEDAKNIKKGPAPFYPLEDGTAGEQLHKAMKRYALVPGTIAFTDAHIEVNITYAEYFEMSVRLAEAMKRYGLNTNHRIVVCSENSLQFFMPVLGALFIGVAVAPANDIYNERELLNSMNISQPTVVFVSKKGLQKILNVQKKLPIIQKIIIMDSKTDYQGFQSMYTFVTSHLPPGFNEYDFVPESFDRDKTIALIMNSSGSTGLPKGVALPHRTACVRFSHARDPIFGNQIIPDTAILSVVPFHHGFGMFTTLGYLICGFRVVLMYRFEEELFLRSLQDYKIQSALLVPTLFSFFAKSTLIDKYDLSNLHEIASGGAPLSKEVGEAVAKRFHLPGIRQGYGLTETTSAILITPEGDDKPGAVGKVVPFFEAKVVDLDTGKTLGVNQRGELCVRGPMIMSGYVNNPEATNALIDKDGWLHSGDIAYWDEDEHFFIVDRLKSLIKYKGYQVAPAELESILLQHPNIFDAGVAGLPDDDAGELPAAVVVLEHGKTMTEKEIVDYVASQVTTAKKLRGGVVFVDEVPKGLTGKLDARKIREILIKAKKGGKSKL

SMILES | activity change, negative = inhibition
CC(=O)N1CCN(c2ccc(OC[C@@H]3CO[C@@](Cn4ccnc4)(c4ccc(Cl)cc4Cl)O3)cc2)CC1 | 2.29%
N[C@H](COP(=O)(O)O)C(=O)O | 48.3%
C[N+]1(C)[C@@H]2CC(OC(=O)[C@@H](CO)c3ccccc3)C[C@@H]1[C@H]1O[C@H]12 (stereo not given in full) | 1.85%
C(=C/c1ccccc1)/CN1CCN(C(c2ccccc2)c2ccccc2)CC1 | 28.9% [at 24.9 µM]
COc1cc2nc(N(C)CCCNC(=O)[C@@H]3CCCO3)nc(N)c2cc1OC | 2.19% [at 24.9 µM]

Tested on: not listed separately
Test: S16 Schwann cell viability assay (CellTiter-Glo assay) (AID 624031); also: nearly all actives have a fitted effect of over 70% in size; also: potency is read from the fitted curve at half-maximal effect;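 as to activity change, negative = cytotoxicity: native untransfected S16 rat Schwann cells; cellular ATP luminescence as a viability measure; plate controls were DMSO-treated cells for no effect and cell-free wells for full effect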
Settings: S16 rat Schwann cells viability, 24 h; series mostly up to 57.5 µM; activity change, negative = cytotoxicity: at the top concentration
Method in brief: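 Rat S16 Schwann cells without reporter constructs received compound or DMSO for 24 h at 37 °C under 5% CO2. Cellular ATP was then quantified by CellTiter-Glo luminescence, with vehicle wells defined as 0% activity and cell-free wells as reference.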

SMILES | activity change, negative = cytotoxicity | Potency
CC(=O)N1CCN(c2ccc(OC[C@@H]3CO[C@@](Cn4ccnc4)(c4ccc(Cl)cc4Cl)O3)cc2)CC1 | -3.53% | 
OC[C@H](S)CS |  | 36.1 µM (active)
N[C@H](COP(=O)(O)O)C(=O)O | 0% | 
C[N+]1(C)[C@@H]2CC(OC(=O)[C@@H](CO)c3ccccc3)C[C@@H]1[C@H]1O[C@H]12 (stereo not given in full) | 6.92% | 
COc1cc2nc(N(C)CCCNC(=O)[C@@H]3CCCO3)nc(N)c2cc1OC | -16.4% [at 25.7 µM] | 

Tested on: not listed separately
Test: S16 Schwann cell PMP22 intronic element firefly luciferase assay (AID 624032); also: nearly all actives have a fitted effect of over 30% in size; also: potency is read from the fitted curve at half-maximal effect;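 as to activity change, negative = inhibition: plate controls were DMSO for no effect and PTC124 positive control mean for full effect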
Settings: S16 rat Schwann cells, PMP22 element FLuc, 24 h; series mostly up to 57.5 µM; activity change, negative = inhibition: at the top concentration
Method in brief: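 Rat S16 Schwann cells stably carrying a PMP22 intronic element-driven Fluc reporter were seeded overnight, then exposed to compounds for 24 h at 37 °C. Luminescence was normalized to PTC124 (positive control) and DMSO (0% activity).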

SMILES | activity change, negative = inhibition | Potency
CC(=O)N1CCN(c2ccc(OC[C@@H]3CO[C@@](Cn4ccnc4)(c4ccc(Cl)cc4Cl)O3)cc2)CC1 | -2.25% | 
OC[C@H](S)CS |  | 7.21 µM (active)
N[C@H](COP(=O)(O)O)C(=O)O | 18.7% | 
C[N+]1(C)[C@@H]2CC(OC(=O)[C@@H](CO)c3ccccc3)C[C@@H]1[C@H]1O[C@H]12 (stereo not given in full) | 1.25% | 
COc1cc2nc(N(C)CCCNC(=O)[C@@H]3CCCO3)nc(N)c2cc1OC | 5.42% [at 25.7 µM] | 

Tested on: not listed separately
Test: S16 Schwann cell PMP22 intronic element beta-lactamase assay (AID 624044; calls by dose curve;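 also: 0% = DMSO and -100% = potassium clavulanate positive control; nearly all actives have a fitted effect of over 15% in size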)
Settings: S16 rat Schwann cells, PMP22 element beta-lactamase FRET, 24 h; series mostly up to 38.3 µM; ratio activity, negative = inhibition: at the top concentration
Method in brief: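 Beta-lactamase reporter under a PMP22 intronic regulatory element in stable S16 rat Schwann cells; 24 h compound exposure. 460 nm blue signal normalized between DMSO (0%) and potassium clavulanate, with 535 nm FRET tracking viability; curves classed by r2 and response.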

SMILES | ratio activity, negative = inhibition
CC(=O)N1CCN(c2ccc(OC[C@@H]3CO[C@@](Cn4ccnc4)(c4ccc(Cl)cc4Cl)O3)cc2)CC1 | 5.32%
N[C@H](COP(=O)(O)O)C(=O)O | 1.16%
C[N+]1(C)[C@@H]2CC(OC(=O)[C@@H](CO)c3ccccc3)C[C@@H]1[C@H]1O[C@H]12 (stereo not given in full) | -2.48%
C(=C/c1ccccc1)/CN1CCN(C(c2ccccc2)c2ccccc2)CC1 | -9.32% [at 17.1 µM]
COc1cc2nc(N(C)CCCNC(=O)[C@@H]3CCCO3)nc(N)c2cc1OC | 2.42% [at 17.1 µM]

Tested on: not listed separately
Test: qHTS profiling for inhibitors of Plasmodium falciparum proliferation (AID 504749); also: nearly all actives have a fitted effect of over 60% in size; also: potency is read from the fitted curve at half-maximal effect;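 as to activity, negative = inhibition: 0% = DMSO vehicle and full inhibition = artemisinin control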
Settings: P. falciparum in erythrocytes, SYBR Green DNA, 72 h; at 28.7 µM (top of the series); parasite line A
Method in brief: (§1)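 Fluorescence of SYBR Green-bound parasite DNA, read at 485/535 nm, served as the growth measure. Infected erythrocytes were cultured with compound 72 h; artemisinin (0.29 uM) and DMSO wells defined the normalization range.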

SMILES | activity, negative = inhibition
CC(=O)N1CCN(c2ccc(OC[C@@H]3CO[C@@](Cn4ccnc4)(c4ccc(Cl)cc4Cl)O3)cc2)CC1 | -14.8%
OC[C@H](S)CS | -3.06%
N[C@H](COP(=O)(O)O)C(=O)O | 15.2%
C[N+]1(C)[C@@H]2CC(OC(=O)[C@@H](CO)c3ccccc3)C[C@@H]1[C@H]1O[C@H]12 (stereo not given in full) | 5.68%

Same assay, conditions: P. falciparum in erythrocytes, SYBR Green DNA, 72 h; at 28.7 µM (top of the series); parasite line B

SMILES | activity, negative = inhibition
CC(=O)N1CCN(c2ccc(OC[C@@H]3CO[C@@](Cn4ccnc4)(c4ccc(Cl)cc4Cl)O3)cc2)CC1 | -14.2%
N[C@H](COP(=O)(O)O)C(=O)O | 6.94%
C[N+]1(C)[C@@H]2CC(OC(=O)[C@@H](CO)c3ccccc3)C[C@@H]1[C@H]1O[C@H]12 (stereo not given in full) | -7.21%

Tested on: 3D7
Test: as above
Settings: P. falciparum in erythrocytes, SYBR Green DNA, 72 h; series mostly up to 28.7 µM; activity, negative = inhibition: at the top concentration
Method in brief: as §1

SMILES | activity, negative = inhibition | Potency
CC(=O)N1CCN(c2ccc(OC[C@@H]3CO[C@@](Cn4ccnc4)(c4ccc(Cl)cc4Cl)O3)cc2)CC1 | -18.1% | 
OC[C@H](S)CS |  | 3.16 µM (active)
N[C@H](COP(=O)(O)O)C(=O)O | 0.683% | 
C[N+]1(C)[C@@H]2CC(OC(=O)[C@@H](CO)c3ccccc3)C[C@@H]1[C@H]1O[C@H]12 (stereo not given in full) | -0.998% | 
COc1cc2nc(N(C)CCCNC(=O)[C@@H]3CCCO3)nc(N)c2cc1OC | -0.605% [at 12.8 µM] | 

Tested on: 7G8
Test: as above
Settings: P. falciparum in erythrocytes, SYBR Green DNA, 72 h; series mostly up to 28.7 µM; activity, negative = inhibition: at the top concentration
Method in brief: as §1

SMILES | Potency | activity, negative = inhibition
CC(=O)N1CCN(c2ccc(OC[C@@H]3CO[C@@](Cn4ccnc4)(c4ccc(Cl)cc4Cl)O3)cc2)CC1 | 11.2 µM (active) | 
OC[C@H](S)CS | 0.891 µM (active) | 
N[C@H](COP(=O)(O)O)C(=O)O |  | -9.54%
C[N+]1(C)[C@@H]2CC(OC(=O)[C@@H](CO)c3ccccc3)C[C@@H]1[C@H]1O[C@H]12 (stereo not given in full) |  | -13.4%
COc1cc2nc(N(C)CCCNC(=O)[C@@H]3CCCO3)nc(N)c2cc1OC |  | -4.85% [at 12.8 µM]

— PubChem BioAssay (NCATS)
